These results are taken from PMC5869772, “Quantitative profiling of BATF family proteins/JUNB/IRF hetero-trimers using Spec-seq”.

The assay addresses T1, BATF;JUNB (human;human, UniProt Q16520;P17275 1-125;148-347, |).
T1 sequence 1: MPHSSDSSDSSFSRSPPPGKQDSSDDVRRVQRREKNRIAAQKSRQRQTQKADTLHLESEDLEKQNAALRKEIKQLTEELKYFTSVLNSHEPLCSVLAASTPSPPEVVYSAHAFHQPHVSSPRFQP
T1 sequence 2: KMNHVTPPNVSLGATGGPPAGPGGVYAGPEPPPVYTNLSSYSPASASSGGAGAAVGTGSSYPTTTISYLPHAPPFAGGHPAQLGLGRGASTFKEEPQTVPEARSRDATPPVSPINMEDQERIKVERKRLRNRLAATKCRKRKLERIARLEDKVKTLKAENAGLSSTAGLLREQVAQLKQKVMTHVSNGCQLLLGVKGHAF
Briefly: Spec-seq (EMSA and sequencing of bound and unbound bands); 100 nM BATFx-JUNB, 1 uM dsDNA library, 50 mM K acetate, 20 mM Tris-acetate, 10 mM Mg acetate, 100 ug/ml BSA, pH 7.9, 10% glycerol, 30 min on ice; native 9% PAGE at 4 C; low values mean tight binding. The following applies: protein: recombinant;recombinant; tags: N-terminal mCherry-TEV, cleaved off;C-terminal 6His; copies: 1;1; dsDNA, one strand shown. The gist of the method: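 The protein, at 100 nM, was incubated with 1 μM double-stranded degenerate DNA library for 30 min on ice in NEB Cutsmart buffer with 10% glycerol, then resolved by native 9% PAGE at 4 °C. Excised bound and unbound bands were PCR-barcoded and Illumina-sequenced, and each sequence's relative binding energy in kT is −ln of its bound/unbound read-count ratio.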
Regarding “GATAGTCTCATTTTCACCCCGTGAAATGAGTTAGTTGTTCCATTACAGTATCTGT”, the binding signal worked out at 0.169 kT. The figure for “GATAGTCTCATTTTCACCCCGTGAAATGACTCACTTGTTCCATTACAGTATCTGT” is -0.778 kT; for “GATAGTCTCATTTTCACCCCGTGAAAGGACGTCATTGTTCCATTACAGTATCTGT” it is -0.227 kT.

Turning to “GATAGTCTCATTTTCACCCCGTGAAATGACTTAGTTGTTCCATTACAGTATCTGT”, the binding signal worked out at 0.0125 kT. To “GATAGTCTCATTTTCACCCCGTGAAATGAGCCACTTGTTCCATTACAGTATCTGT” belongs 0.573 kT; to “GATAGTCTCATTTTCACCCCGTGAAATGAGTCGCTTGTTCCATTACAGTATCTGT”, 0.025 kT. For “GATAGTCTCATTTTCACCCCGTGAAATGAGTCTCTTGTTCCATTACAGTATCTGT”, the binding signal was 0.273 kT. For “GATAGTCTCATTTTCACCCCGTGAAATGAGTCATTTGTTCCATTACAGTATCTGT”, the binding signal is -1.06 kT.

In the case of “GATAGTCTCATTTTCACCCCGTGAAATGGCTCATTTGTTCCATTACAGTATCTGT”, the binding signal is 0.393 kT. The figure for “GATAGTCTCATTTTCACCCCGTGAAATTACTCATTTGTTCCATTACAGTATCTGT” is -0.755 kT; for “GATAGTCTCATTTTCACCCCGTGAAATGACTCGTTTGTTCCATTACAGTATCTGT” it is -0.0971 kT; for “GATAGTCTCATTTTCACCCCGTGAAATGAGTCCCTTGTTCCATTACAGTATCTGT” it is 0.424 kT. On to “GATAGTCTCATTTTCACCCCGTGAAATGACGTGATTGTTCCATTACAGTATCTGT”, for which the binding signal is -0.588 kT. To “GATAGTCTCATTTTCACCCCGTGAAATGACTCGATTGTTCCATTACAGTATCTGT” belongs -0.328 kT. To “GATAGTCTCATTTTCACCCCGTGAAATGTCTCATTTGTTCCATTACAGTATCTGT” belongs 0.287 kT.

As to “GATAGTCTCATTTTCACCCCGTGAAATGAGTCCTTTGTTCCATTACAGTATCTGT”, the binding signal turned out to be 0.17 kT. To “GATAGTCTCATTTTCACCCCGTGAAAGGACTCATTTGTTCCATTACAGTATCTGT” belongs 0.219 kT; to “GATAGTCTCATTTTCACCCCGTGAAATGAGGCAGTTGTTCCATTACAGTATCTGT”, 0.781 kT.

As to “GATAGTCTCATTTTCACCCCGTGAAATGAGGCAATTGTTCCATTACAGTATCTGT”, the binding signal came out at 0.661 kT.

Turning to “GATAGTCTCATTTTCACCCCGTGAAAGTGGGTCATTGTTCCATTACAGTATCTGT”, the binding signal is 0.393 kT.

For “GATAGTCTCATTTTCACCCCGTGAAAAGAGTCATTTGTTCCATTACAGTATCTGT”, the binding signal was -0.155 kT. Consider “GATAGTCTCATTTTCACCCCGTGAAATGACTCGCTTGTTCCATTACAGTATCTGT”, for which the binding signal was -0.141 kT.

“GATAGTCTCATTTTCACCCCGTGAAAACGAGTCATTGTTCCATTACAGTATCTGT”: the binding signal is -0.809 kT. To “GATAGTCTCATTTTCACCCCGTGAAATGATGTCATTGTTCCATTACAGTATCTGT” belongs -0.738 kT; to “GATAGTCTCATTTTCACCCCGTGAAATGACGTTATTGTTCCATTACAGTATCTGT”, -0.288 kT; to “GATAGTCTCATTTTCACCCCGTGAAATGAGGTCATTGTTCCATTACAGTATCTGT”, -0.348 kT. The figure for “GATAGTCTCATTTTCACCCCGTGAAAAGGAGTCATTGTTCCATTACAGTATCTGT” is -0.134 kT. The figure for “GATAGTCTCATTTTCACCCCGTGAAAATGCGTCATTGTTCCATTACAGTATCTGT” is -1.01 kT; for “GATAGTCTCATTTTCACCCCGTGAAATGACACACTTGTTCCATTACAGTATCTGT” it is -0.0204 kT. Regarding “GATAGTCTCATTTTCACCCCGTGAAATTGCGTCATTGTTCCATTACAGTATCTGT”, the binding signal was -0.89 kT. To “GATAGTCTCATTTTCACCCCGTGAAATGAGTTACTTGTTCCATTACAGTATCTGT” belongs 0.198 kT; to “GATAGTCTCATTTTCACCCCGTGAAATGAGTCTGTTGTTCCATTACAGTATCTGT”, 0.124 kT. The figure for “GATAGTCTCATTTTCACCCCGTGAAATGTGTCATTTGTTCCATTACAGTATCTGT” is -0.52 kT.
